Results taken from PubChem BioAssay AID720514 (Broad Institute, 2013).
Among all 2,100 compounds or so, about 300 (14%) were called active. About 2% were inconclusive and are not listed.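 Rule for the calls: active = every replicate test run called active, with the signal falling and half-maximal concentration within twice the top valid dose; inconclusive = the replicate test runs disagree in their calls; inactive = every test run inactive, including effects in the opposite direction.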 Not all results are given here. Entries with a potency or affinity are not part of this list.

Assay: inhibitors of PGC1a acetylation in cells, dose response, cell-based, cherry-picked samples (AID 720514);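 note: 0% = neutral control wells and -100% = positive control wells; actives lower the acetylation signal so they count as inhibitors of PGC1a acetylation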
Settings: U2OS PGC1a acetylation, AlphaLISA, overnight; series mostly up to 19.5 µM; activity change, negative = inhibition: at the top concentration

Activity change, negative = inhibition, inactive:
Cc1csc(NC(=O)CSc2nsc(SCC(=O)Nc3nc(C)cs3)c2C#N)n1 75%, CN1CCN(c2ccc(CNC(=O)c3ccc(-c4ccnn4C)c4ccoc34)cc2)CC1 66.9%, COc1cc(CN2CCCC(CO)(Cc3cccc(Cl)c3)C2)cc2c1OCO2 (stereo not given) 61.2%, CCOc1ccc(N(C)S(=O)(=O)c2cc(-c3cc(C)no3)ccc2C(C)C)cc1 144%, C[C@@H]1CN([C@@H](C)CO)C(=O)c2c(c3ccccc3n2C)-c2ccccc2CO[C@@H]1CN(C)C(=O)Nc1ccc2c(c1)OCO2 163% [at 21 µM], COC(=O)c1cc(S(=O)(=O)N2CCN(c3ccc(C(C)=O)cc3)CC2)c[nH]1 112%, CCC(=O)N(CC)c1nc(-c2ccc(OC)cc2)cs1 58.5%, CSc1nc(NCc2ccco2)c2ccccc2n1 41.5%, Cc1ccc2oc(-c3ccc(NC(=O)c4cccnc4)cc3)nc2c1 276%, CC(C)CCNc1nc(N2CCCC2)c2c(c1C#N)CCN(C)C2 68.1% [at 10 µM], OC(c1ccccc1)(C1CCCCC1)C(CN1CCOCC1)c1ccccc1 (stereo not given) 75.2% [at 10 µM], CC/C(=C(\c1ccc(O)cc1)c1ccc(OCCN(C)C)cc1)c1ccccc1 137% [at 10 µM], COc1ccc(CCC(=O)NCCS(=O)(=O)N2CCN(c3ccccc3)CC2)cc1 49.9%, COc1ccccc1CN1CCCC(C(=O)N(C)Cc2ccccc2)C1 (stereo not given) 56.3% [at 10 µM], CCN1CCN(C(=O)c2ccc3c(=O)n(CCC4=CCCCC4)c(=O)[nH]c3c2)CC1 90.2%, O=[N+]([O-])c1ccc(N2CCN(CC3CCCCC3)CC2)cc1 41.3%, c1ccc(Cn2nnnc2C(c2cccs2)N2CCCCCC2)cc1 (stereo not given) 44.4%, CC(C)C(c1nnnn1Cc1ccccc1)N(Cc1ccco1)Cc1cccs1 (stereo not given) 141%, COc1ccc(C(c2nnnn2C2CCCC2)N2CCC(C)CC2)c(OC)c1 (stereo not given) 74.1%, c1ccc(CN2OCC3Cn4c(nc5ccccc54)C32)cc1 (stereo not given) 31.5%, c1ccc(C(c2nnnn2Cc2cccs2)N2CCN(C3CCCC3)CC2)cc1 (stereo not given) 49.8%, COc1ccc(-n2nnnc2CNC(=O)c2ccc3ccccc3c2)cc1 48.8% [at 10 µM], COc1cccc(CN2C[C@@H]3N[C@H](C2)C3c2ccc(-c3ccccc3F)cc2)c1 (stereo not given in full) 46.1%, CCOC(=O)Cn1cnc2scc(-c3ccccc3)c2c1=O 18%, O=C(Cc1ccccc1)Nc1nc(-c2ccc(F)c(F)c2)cs1 75%, Cc1cccc(-c2ccc(C3[C@@H]4CN(C(=O)C5CCCCC5)C[C@H]3N4)cc2)c1 (stereo not given in full) 58.1% [at 10 µM], COc1cccc(-c2ccc(C3[C@@H]4CN(Cc5ccccn5)C[C@H]3N4)cc2)c1 (stereo not given in full) 59.2%, COc1ccccc1CN1C[C@@H]2N[C@H](C1)C2c1ccc(-c2ccccc2OC)cc1 (stereo not given in full) 40.7% [at 21 µM], COc1cccc(CN2C[C@@H]3N[C@H](C2)C3c2ccc(-c3cccc(C#N)c3)cc2)c1 (stereo not given in full) 79.6%, COc1cccc(C(=O)c2c[nH]c(C(=O)NCc3cccnc3)c2)c1 269%, CCN(CC)S(=O)(=O)c1c(Br)cc(C)cc1Br 56.1%, CCN(CC)c1ccc(N)cc1S(=O)(=O)Nc1ccccc1OC 63.3%, O=C(C(Cc1ccccc1)n1cccc1)N1CCN(c2ccccc2)CC1 (stereo not given) 156%, O=C(c1ccccc1)c1nn(-c2ccc(Cl)cc2)c(=O)cc1C(F)(F)F 57% [at 10 µM], CCn1c(=S)[nH]c2cc(S(=O)(=O)N3CCCCC3)ccc21 144%, C[C@@H]1CN([C@H](C)CO)C(=O)c2cccc(NC(=O)c3ccc(-c4nccs4)cc3)c2O[C@@H]1CN(C)Cc1ccc(C(=O)Nc2ccccc2N)cc1 114%, CC(C)C#Cc1ccc([C@@H]2[C@H](CO)N3C(=O)CN(C(=O)NC4CCCC4)C[C@@H]23)cc1 23.8%, CC1(C)OC(C)(C)/C(=C\c2ccc(OCC(N)=O)cc2)C1=O 57% [at 10 µM], COc1ccc(S(=O)(=O)N(Cc2ccccc2)Cc2nc(-c3ccccc3)no2)cc1 68.8%, Cc1c(OCc2ccc(C(=O)O)cc2)ccc2c(-c3ccccc3)cc(=O)oc12 43.5%, CC(C)NC(=O)N(C)C[C@H]1OCCCC[C@@H](C)Oc2ccc(NC(=O)Cc3ccccc3)cc2C(=O)N([C@@H](C)CO)C[C@H]1C 45.8%, C[C@@H]1CN([C@H](C)CO)C(=O)c2cc(N(C)C)ccc2O[C@@H](C)CCCCO[C@H]1CN(C)C(=O)Nc1ccccc1 69%, C[C@H](CO)N1C[C@H](C)[C@@H](CN(C)S(=O)(=O)c2ccccc2)OCCCC[C@H](C)Oc2ccc(NC(=O)Nc3cccc4ccccc34)cc2C1=O 48.3% [at 21 µM], CC(C)NC(=O)Nc1ccc2c(c1)C(=O)N([C@@H](C)CO)C[C@@H](C)[C@@H](CN(C)S(=O)(=O)c1ccccc1)OCCCC[C@H](C)O2 43.1%, COCCOC(=O)N1C(=O)[C@@]2(c3ccccc31)[C@H](c1ccccc1OCCO)N1[C@H](c3ccccc3)[C@H](c3ccccc3)OC(=O)[C@H]1[C@@H]2C(=O)N1CCCCCCC1 29.6%, c1ccc(-c2c(-c3ccccc3)n(Cc3ccco3)c3ncnc(NCCCn4ccnc4)c23)cc1 228%, C=CCn1c(SCC(=O)NC(=O)NCc2ccco2)nc2sc(CC)cc2c1=O 35.5%, O=C(CSc1nc2c(sc3ccccc32)c(=O)n1CCc1ccccc1)NCc1ccco1 44.7%, CCOC(=O)c1ccc(NC(=O)Nc2ccc(F)cc2)cc1 34.3%, CC(=O)Nc1ccc(Nc2ncnc3c2cnn3-c2ccc(C)cc2C)cc1 105%, Cc1cc(Nc2cccc(Cl)c2)c2ccccc2n1 75.5%, Cc1cc(C)c(S(=O)(=O)Nc2ccccc2-c2ccccc2)c(C)c1 96.5%, COc1ccccc1-c1ccc2c(c1)O[C@@H](CN(C)Cc1ccc3c(c1)OCO3)[C@@H](C)CN([C@@H](C)CO)S2(=O)=O 65.4%, COC(=O)c1ccc(NC(=O)C23CC4CC(C2)CC(n2cnc(Cl)n2)(C4)C3)cc1 81.3%, CCOc1ccc(S(=O)(=O)N2c3ccccc3CC2C)cc1 (stereo not given) 52.3%, CCOc1ccc(N2C(=O)CC(Cc3ccc(Br)cc3)C2=O)cc1 (stereo not given) 46.2%, CCCCN=C1NC(=O)C(CC(=O)Nc2ccc(Cl)cc2)S1 (stereo not given) 77.7%, O=C(Cc1ccccc1)N1CCN(C(=O)c2cccs2)CC1 74.4%, CCN1CCN(c2ncc(C(=O)Nc3cc(Cl)ccc3OC)c3ccccc23)CC1 52.8% [at 10 µM], CCN1CCN(c2cc(C)c3cc(NC(=O)c4ccc(Br)o4)ccc3n2)CC1 39.5%, C[C@H]1CN([C@@H](C)CO)C(=O)c2cccc(NS(=O)(=O)c3ccc(F)cc3)c2O[C@H]1CN(C)Cc1ccc(C(F)(F)F)cc1 70.5%, COc1ccc(S(=O)(=O)N(C)C[C@@H]2Oc3cc(C#CC4CC4)ccc3S(=O)(=O)N([C@H](C)CO)C[C@@H]2C)cc1 43%, COc1ccc(S(=O)(=O)N(C)C[C@@H]2Oc3cc(C#CC4CC4)ccc3S(=O)(=O)N([C@@H](C)CO)C[C@@H]2C)cc1 51.9%, CCCCC(=O)Nc1ccc(NC(=O)c2cccs2)cn1 38.6%, OCCNc1nc(N2CCCCC2)nc2ccccc12 45.5%, Cc1ccc(-c2nnc(Nc3ccc4c(c3)OCO4)c3ccccc23)cc1S(=O)(=O)NCCO 76.8%, O=[N+]([O-])c1cc(-c2nnc(Nc3ccc(O)cc3)c3ccccc23)ccc1N1CCOCC1 90.6%, Cc1ccc2c(CN(Cc3ccccc3)Cc3ccccc3)cc(=O)oc2c1 38.4%, COCCNC(=O)c1ccc(C)cc1C 24.6%, COc1ccc(S(=O)(=O)N2CC[C@@H]3[C@H](CO)Nc4ccc(-c5ccccc5F)cc4[C@@H]32)cc1 68.9% [at 21 µM], Cc1ccc(S(=O)(=O)N(Cc2ccc(F)cc2)Cc2ccco2)cc1 84.4%, CCOc1ccc(Nc2oc(-c3ccc(Cl)cc3)nc2C#N)cc1 58% [at 10 µM], CO[C@@H]1CN(C)C(=O)c2cc(NC(=O)c3ccc4c(c3)OCO4)ccc2OC[C@@H](C)N(CC2CC2)C[C@H]1C 17.3% [at 21 µM], COCC(=O)Nc1ccc2c(c1)OC[C@@H](C)N(CCc1ccccc1)C[C@H](C)[C@H](OC)CN(C)C2=O 51.7%, COc1ccc(S(=O)(=O)N(C)C[C@@H]2Oc3ccc(NC(=O)CCN4CCOCC4)cc3C(=O)N([C@H](C)CO)C[C@H]2C)cc1 22.6%, COC(=O)c1c(NC(=O)COC(=O)[C@@H](NS(=O)(=O)c2ccccc2)C(C)C)sc2c1CCC2 67.1%, Cc1cc(Nc2ccccc2)cc(=O)n1C 16.7%, CCN(CC)CCOc1ccc(/C(=C(\Cl)c2ccccc2)c2ccccc2)cc1 61.5% [at 10 µM], COc1ccc(CN(CCC(C)C)S(=O)(=O)c2ccccc2Br)cc1 127%, Nc1nnc(SCC(=O)NC2CCCCC2)n1-c1ccccc1 11.5%, O=C(NC1CCCCC1)c1cccnc1C(=O)O 37.9%, Cc1ccccc1Cn1cc(NC(=O)c2cc(-c3cccs3)on2)cn1 81%, Cc1cc2cc3c(cc2nc1SCC(=O)OC(C)C)OCCO3 60.8%, Cc1cccc(-c2ccc3[nH]c4c(c3c2)CCN2C[C@@H]([C@H](C)O)[C@@H](N(C)C(=O)NC3CCCCC3)C[C@@H]42)c1 56.9%, O=C(Nc1ccc(-c2noc(CCc3ccccc3)n2)cc1)c1cccnc1 407%, COC(=O)c1ccc2[nH]c3cccc(/C(=C/c4ccccc4)c4ccccc4)c3c2c1 55%, O=C(Nc1cnc2ccccc2c1)c1cccnc1 156% [at 5 µM], COc1ccc(Br)cc1CNc1ccccc1 103%, CCn1c(SCC(=O)Nc2ccc(NC(=O)c3ccco3)cc2)nnc1-c1cccs1 162% [at 10 µM], Cc1cc(C)n2c(SCC(=O)NCc3ccco3)nnc2n1 22.2%, NC(=O)Cc1ccc2c(c1)[nH]c1ccccc12 177%, O=S(=O)(c1ccc(Cl)cc1)N1[C@@H]2CNC[C@H]1C2c1ccc(-c2cccc(F)c2)cc1 (stereo not given in full) 115% [at 21 µM], Cc1ccccc1-c1ccc(C2[C@@H]3CN(S(=O)(=O)c4ccccc4C)C[C@H]2N3)cc1 (stereo not given in full) 50.7%, Cc1ccc(S(=O)(=O)N2C[C@@H]3N[C@H](C2)[C@@H]3c2ccc(-c3cccc(C)c3)cc2)cc1 23.7%, COc1ccccc1-c1ccc(C2[C@@H]3CN(S(=O)(=O)c4ccc(C)cc4)C[C@H]2N3)cc1 (stereo not given in full) 43.6% [at 21 µM]
